The campaign covered roughly 69,000 compounds. About 8,600 (12%) showed an effect of 50% or more. The list comes from a sample in which strong results are over-represented; it also holds similar structures and randomly drawn compounds.

For this assay, the system named is Plasmodium berghei. As to the kind of experiment: Screen against P. berghei liver stage (PbLuc), transformed with Luciferase, at 10uM. The class given is functional, HepG2. Particulars: tested at 10 uM.
As for `O=C1NCc2ccccc2CC12CCCN(CCCc1ccccc1)C2` (stereo not given), the INHIBITION is 27.5%.
The value for `COc1cc(C)cc(OC)c1C(C(=O)O)N(C)Cc1c(C)nn(C)c1C` (stereo not given) was 9.56%.
Under `Cn1cnc2c1C(COCC1CCOCC1)CN(c1ncccn1)C2` (stereo not given) stands 33.4%; under `CC(C)COCC(NC(=O)c1ccncc1)c1ccco1` (stereo not given), 28.8%; under `Cc1ccccc1C1(CNC(=O)NC(C)c2nncn2C)CC1` (stereo not given), 40.2%.
Take `CNC(=O)c1ccc(C(=O)N2CCCCC2Cn2cc(C)cn2)cn1` (stereo not given): the INHIBITION worked out at 24.6%.
The value for `O=C(N[C@@H]1CCC[C@@H](N2CCCC2)[C@@H]1O)c1cc2ccccc2[nH]1` was 48.4%; that for `Cc1nc2c(c(N(C)C)n1)CCN(C(=O)CN1CCC(O)CC1)C2` was 45.3%.
In the case of `O=S1(=O)NCC2(CCN(Cc3ccncc3)CC2)Oc2ncccc21`, the INHIBITION is given as 44.1%.
The value for `CC(C)NC(=O)C1c2c(ncn2C(C)C)CCN1Cc1ccccc1` (stereo not given) was 8.67%; that for `c1ccc(CCc2n[nH]c(C3CCC3)n2)cc1` was -31.9%.
Under `Fc1cccc(N2CCCC3(CN(Cc4cccnc4)CCO3)C2)c1` (stereo not given) stands 71.9%.
Consider `CC(=O)N1CCN(CCNc2ncc(Br)cc2C)CC1`, for which the INHIBITION worked out at 54.4%.
Consider `CCOc1ccc2[nH]c(=O)c(CN3CCC(N4CCCC4)CC3)cc2c1`, for which the INHIBITION came out at -1.54%.
As to `CC1CN(C(=O)Nc2ccc(Cl)c(C(=O)NC3CC3)c2)CC(C)(C)O1` (stereo not given), the INHIBITION was 31.9%.
As to `CC(C)C1SCC(=O)Nc2c1cnn2-c1ccc(Cl)cc1` (stereo not given), the INHIBITION is recorded as 78%.
On to `CC(C)CN1CCC2(C1)CN(S(=O)(=O)c1cn(C)cn1)C2`, for which the INHIBITION is given as 35.8%.
`O=C(NCc1cn2c(n1)CN(Cc1cccnc1)CC2)C1CCC1`: the INHIBITION was 26.3%.
On to `Cc1nn(C)c(C)c1C1CCCN1CC(=O)NC(C1CC1)C1CC1` (stereo not given), for which the INHIBITION amounted to 25.7%.
Turning to `CC(C)N1CCc2ncn(C(C)C)c2C1C(=O)NCCN1CCCC1` (stereo not given), the INHIBITION is listed as 30.5%.
The value for `CC(=O)N1CCC2(CC1)CN(C(C)C)c1ccc(F)cc12` was 12.2%; that for `CNC(=O)CC1CCN(C(=O)NCc2cn3c(C)cccc3n2)CC1` was 45.2%.
As for `O=C(O)c1ccn(-c2ccccc2NC(=O)c2ccccc2Cl)n1`, the INHIBITION was found to be 4.1%.
As to `CCOc1ccc(Cl)c(C(=O)NCCS(N)(=O)=O)n1`, the INHIBITION was found to be 35.3%.
The value for `CC(C)(C)n1ncc2c1NC(=O)CC2c1ccccc1` (stereo not given) was 5.65%; that for `Cc1cc2c(cc1NC(=O)NCC(C)C)OCO2` was 28.5%.
Take `CNc1snc(C)c1C(=O)N1CCCC(n2nc(C)cc2C)C1` (stereo not given): the INHIBITION is reported as 32.8%.
The value for `COc1cccc(CN2C[C@@H]3COC[C@]3(CNC(=O)C3CC3)C2)c1` was 43%.
Under `O=C(Cn1c(=O)n(Cc2ccco2)c2ncccc21)NC1CCCC1` stands 48.6%; under `O=C([C@@H]1CCCO1)N1CCN(Cc2ccncc2)c2ncccc2C1`, 40.3%.
In the case of `COc1ccccc1C(=O)N1CC(=O)N(C2CCCCC2)CC(O)C1` (stereo not given), the INHIBITION was determined as 50.2%.
The value for `Cc1noc(CC2CCN(Cc3ccc(CCC(C)(C)O)cc3)CC2)n1` was 40.2%.
Under `CNc1cc(N2CCCC2CNCc2cccnc2)ncn1` (stereo not given) stands -3.19%; under `Cc1cccc(CN2C(=O)CCC23CCN(C(=O)N2CCCC2)CC3)n1`, 18.6%; under `Cc1ccc(NC(=O)Nc2c[nH]c(=O)[nH]c2=O)c(Cl)c1`, 3.77%.
With `Cc1nc(C2CCCN2Cc2cc(Cl)c3c(c2)OCCO3)no1` (stereo not given), the INHIBITION stood at 45.4%.
Under `N#Cc1ccccc1N1CCN(CCC(=O)N2CCOCC2)CC1` stands -29.4%; under `O=C(Cc1cccs1)N1CCCC(CNS(=O)(=O)Cc2ccccc2)C1` (stereo not given), 73.6%.
With `CN(C)C(=O)C1CCC2(CCN(C(=O)Nc3cccc(F)c3)CC2)O1` (stereo not given), the INHIBITION turned out to be 18.6%.
Under `CC(C)NC(=O)[C@H]1C[C@@H]2[C@@H](C1)OCCN2Cc1nccs1` stands 16.9%; under `CN(Cc1ccno1)C(=O)c1cccc(CC2CCNCC2)c1`, 70.4%.
The value for `O=C(c1nnn(-c2ccccc2)n1)N(CCO)CCO` was -7.77%; that for `Cc1ccsc1CN(C)Cc1ncccc1C(=O)O` was 68.3%.
Under `CS(=O)(=O)CC(=O)N1C[C@H]2CCC[C@@]2(COc2ccccn2)C1` stands -0.453%; under `CSc1[nH]c(=O)c(C(=O)N2CCCC2C2CCCC2)cc1C#N` (stereo not given), 0.672%; under `CCc1ccc(C2CC(=O)Nc3n[nH]cc32)o1` (stereo not given), 26.9%.
Consider `N#Cc1ccccc1C(=O)Nc1cccc(CN2CCC(CO)CC2)c1`, for which the INHIBITION is reported as -43.1%.
The value for `O=C(CNc1cc(-n2cnnn2)ccc1F)Nc1cc(F)ccc1F` was 46.6%; that for `CCC=C(C)C(=O)N1CSCC1C(=O)N(C)CCc1ccncc1` (stereo not given) was -16.7%.
Under `Cn1ccc(CN2CCCC23CCN(Cc2nccn2C)CC3)n1` stands 27.6%; under `Cc1nc2sccn2c1CN(CCCN(C)C)Cc1ccco1`, 33.5%; under `CCCS(=O)(=O)N1CCN(c2cc(-n3cccc3)nc(C)n2)CC1`, 34.5%.
Regarding `COc1cc2c(cc1CNCc1ccnc(-n3cccn3)c1)OC(C)C2` (stereo not given), the INHIBITION is 67.8%.
`O=C(CCC1CCN(C2CSCCSC2)CC1)NCC1CCCO1` (stereo not given): the INHIBITION amounted to 34.9%.
Under `CC(=O)N1N=C(c2cccs2)OC1C(=O)NCCc1cccc(Cl)c1` (stereo not given) stands 25.3%; under `CNc1cc(C2CCN2c2ncccn2)nc(C)n1` (stereo not given), 15.5%; under `OCCOc1ccc(NCc2cccnc2)cn1`, 59.5%.
Regarding `CN(C(=O)CCC(F)(F)F)c1cccc2ncccc12`, the INHIBITION is on record as 71.4%.
`CC(C)C[C@H](N)COc1cccc(F)c1Oc1cccc(Cl)c1`: the INHIBITION was determined as 83.3%.
On to `NC(=O)C1CCCN(C(=O)c2ccn(-c3ccc(F)cc3)n2)C1` (stereo not given), for which the INHIBITION is 0.914%.
As to `Cc1nc(COC[C@H]2CCC[C@]23CN(C2CCOC2)CCO3)cs1` (stereo not given in full), the INHIBITION is recorded as 49.7%.
Turning to `CCN(CC)C(CNC(=O)c1ccc(S(=O)(=O)NC)cc1)c1ccco1` (stereo not given), the INHIBITION is listed as 6.12%.
The value for `Cn1ncc(N2CCOC(CCNC(=O)NC(C)(C)C)C2)cc1=O` (stereo not given) was 71.2%; that for `CC(C)c1nc(CN(C)C(=O)CNC(N)=O)cs1` was 41.5%; that for `COc1ccc(-c2nnc(SC(C)C(=O)NC3CCCC3)[nH]2)c(OC)c1` (stereo not given) was 51.7%.
Under `Cn1cc(CCNC(=O)CCc2ccc3c(c2)OCO3)cn1` stands 31.3%; under `CN(C)[C@@H]1CCN(C(=O)Cc2cccs2)[C@H]1Cc1cnn(C)c1`, -16.7%.
For `CC(c1ccc2c(c1)OCCO2)N(C)C(=O)c1ccnnc1` (stereo not given), the INHIBITION was -4.21%.
Under `Cc1cnn(CC2CCCN2CC(=O)N(C)Cc2ccc(C)o2)c1` (stereo not given) stands -10.3%; under `Cc1noc2nc(C3CCN(Cc4cccnc4)CC3)cc(C(F)F)c12`, 48.3%.

(Values after ChEMBL document CHEMBL4513216, “Probing the Open Global Health Chemical Diversity Library for Multistage-Active Starting Points for Next-Generation Antimalarials” (ACS Infect Dis, 2020).)
